# Results published in PubChem BioAssay (EPA / NIEHS).
# Where “and” joins values, the source holds several entries; their conditions need not be identical. Identical values can stand only once. Results filed as inconclusive are left out. Calls of active or inactive are those of the source. How the source made its calls, unless noted: active means hit-call score of the fitted dose curve at least 0.9, where 1 is the maximum; inconclusive means response in the unintended direction; inactive means score below 0.9.
# Tests used:
# [1] = tested on: Brachyury (BRA) Protein Expression, Deisenroth Lab, TBXT (gene 6862); test: CCTE_Deisenroth_DEVTOX-GLR_legacy_Bra: (Legacy) CCTE's DevTox GLR-Endo Assay Evaluation of Brachyury (BRA) Protein Expression, Deisenroth Lab (AID 2284329; active means hit-call score of the fitted dose curve at least 0.9, where 1 is the maximum; inactive means score below 0.9)
# In short: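 High-content imaging of fixed RUES2-GLR cells after a 48-hour differentiation with two compound exposures yields percent cells whose Bra signal exceeds pluripotent control median by 5x BMAD; values are baseline-corrected to DMSO.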
# [2] = CCTE_Deisenroth_DEVTOX-GLR_legacy_CellCount: (Legacy) Viability Assessment in CCTE's DevTox GLR-Endo Assay, Deisenroth Lab (AID 2284331; active means hit-call score of the fitted dose curve at least 0.9, where 1 is the maximum; inactive means score below 0.9); conditions: actives raise or lower the signal
# In short: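 Human pluripotent RUES2-GLR cells differentiated 48 h with two 24-h-interval exposures, 10-point 1 nM–200 uM series, 0.2% DMSO. Fixed nuclei counted by high-content imaging (5 fields/well); bidirectional fit vs DMSO, n≥4.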
# [3] = tested on: SRY-box transcription factor 17 (SOX17) Protein Expression, Deisenroth Lab, SOX17 (gene 64321); test: CCTE_Deisenroth_DEVTOX-GLR_legacy_Sox17: (Legacy) CCTE's DevTox GLR-Endo Assay Evaluation of SRY-box transcription factor 17 (SOX17) Protein Expression, Deisenroth Lab (AID 2284341; active means hit-call score of the fitted dose curve at least 0.9, where 1 is the maximum; inactive means score below 0.9); conditions: actives raise or lower the signal
# In short: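 RUES2-GLR human pluripotent cells differentiated toward endoderm for 48 h, dosed twice at 24 h intervals (1 nM–200 uM, 10 points). Imaging gives % SOX17+ cells (intensity >5x BMAD above pluripotent control median); bidirectional fit versus 0.2% DMSO.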
# [4] = tested on: SRY-box transcription factor 2 (SOX2) Protein Expression, Deisenroth Lab, SOX2 (gene 6657); test: CCTE_Deisenroth_DEVTOX-GLR_legacy_Sox2: (Legacy) CCTE's DevTox GLR-Endo Assay Evaluation of SRY-box transcription factor 2 (SOX2) Protein Expression, Deisenroth Lab (AID 2284346; active means hit-call score of the fitted dose curve at least 0.9, where 1 is the maximum; inactive means score below 0.9)
# In short: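 Two exposures, 24 h apart, during 48 h defined-media differentiation of seeded RUES2-GLR cells; nuclei-stained cells imaged. Sox2 positivity called at 5x BMAD above endoderm control median, DMSO median subtracted.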
# DIO2 (gene 1734) = test: CCTE_GLTED_hDIO2: CCTE's human Deiodinase 2 (DIO2) Inhibition Assay, Great Lakes Toxicology and Ecology Division (GLTED) Lab (AID 2284050)
# In short: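 Triplicate cell-free incubations (3 h) of human DIO2 with chemical preceded colorimetric Sandell-Kolthoff quantitation of liberated iodide; DMSO served as negative control for curve fitting.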
# DIO3 (gene 1735) = test: CCTE_GLTED_hDIO3: CCTE's human Deiodinase 3 (DIO3) Inhibition Assay, Great Lakes Toxicology and Ecology Division (GLTED) Lab (AID 2284055);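 further: potency is for inhibition seen as loss of released iodide signal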
# In short: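 Steps: incubate adenovirus-produced hDIO3 with chemical for 3 hours; detect freed iodide via cerium-arsenic Sandell-Kolthoff colorimetry; compare with DMSO baseline.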
# [5] = CCTE_Deisenroth_AIME_96WELL_CTox_Active: Cytotoxicity Assessment (CTOX) in CCTE's 96-well Estrogen Receptor Transactivation Assay with AIME metabolic competence (metabolism positive), Deisenroth Lab (AID 2284028)
# In short: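 Cytotoxicity in VM7Luc4E2 breast cells after 24 h exposure to medium from a 2 h metabolic pre-incubation with induced rat hepatic S9 in alginate microspheres; fluorescent live-cell protease readout, 10-point series 0.002–200 uM, n=4.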
# [6] = CCTE_Deisenroth_AIME_96WELL_CTox_Inactive: Cytotoxicity Assessment (CTOX) in CCTE's 96-well Estrogen Receptor Transactivation Assay without AIME metabolic competence (metabolism negative), Deisenroth Lab (AID 2284029)
# In short: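 Cytotoxicity in VM7Luc4E2 breast cells was scored as loss of fluorescent signal from a live-cell protease substrate 24 h after exposure, using bidirectional curve fitting. Test media came from a 2 h metabolism-negative pre-incubation (alginate-water, no hepatic S9) of compounds at 0.002-200 uM, with at least four replicates.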
# [7] = CCTE_Harrill_HTTr_Viability_MCF7: CCTE's 6-hour Cell Viability Assessment for the High-Throughput Transcriptomics (HTTr) Platform, in MCF-7 cells cultured in DMEM + 10% fetal bovine serum, Harrill Lab (AID 2284010; active means hit-call score of the fitted dose curve at least 0.9, where 1 is the maximum; inactive means score below 0.9)
# In short: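 Eight-point concentration series, six-hour exposure. Propidium iodide exclusion imaged to assess membrane integrity as a cytotoxicity readout; bidirectional fitting was done with DMSO as negative control and activity baseline.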
# [8] = CCTE_Harrill_HTTr_CellCount_MCF7: CCTE's Cell Proliferation Assessment for the High-Throughput Transcriptomics (HTTr) Platform, Harrill Lab (AID 2284012);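 further: count of Hoechst-stained nuclei per well by high-content imaging in MCF-7 cells; cells exposed to compound for six hours; intended direction is loss of nuclei count meaning fewer cells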
# In short: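 For this full-screen endpoint, MCF-7 cultures received eight compound dilutions for six hours. Well nuclei counts from Hoechst imaging were analyzed relative to DMSO.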
smiles,measurement,setting,value
NC(=O)c1ccc(-c2nc(-c3ccc4c(c3)OCO4)c(-c3ccccn3)[nH]2)cc1,outcome,[1],inactive
same,outcome,[2],inactive
same,outcome,[3],inactive
same,outcome,[4],inactive
COc1cc(O)c(CC=C(C)C)c(O)c1C(=O)/C=C/c1ccc(O)cc1,AC50,DIO2 (gene 1734),215 nM (active) and 797 nM (active)
same,AC50,DIO3 (gene 1735),150 nM (active) and 222 nM (active)
CC/C(=C(\c1ccc(O)cc1)c1ccc(OCCN(C)C)cc1)c1ccccc1,AC50,[5],57.8 µM (active)
same,AC50,[6],57.6 µM (active)
CCCCCC1=C(C)CCC1=O,outcome,[7],inactive
same,outcome,[8],inactive
